MEP2 TOR yeast: modulators of TOR pathway MEP2-GFP in S. cerevisiae; S. cerevisiae MEP2-GFP strain, flow cytometry GFP, 3 h; 100% = DMSO control level; GFP response vs DMSO, % at 10 µM; 0.51% of 330,000 active; AID 2016;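 active = GFP response versus DMSO above a set limit, roughly screen mean plus 3 SD, cut at about 180% in these data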;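 note: median GFP fluorescence of the barcode-gated MEP2-GFP cells per well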
AGP1 TOR yeast: modulators of TOR pathway AGP1-GFP in S. cerevisiae | S. cerevisiae AGP1-GFP multiplex flow cytometry, 3 h; GFP as percent of DMSO wells | GFP response vs DMSO, % at 10 µM | 0.02% of 320,000 active | AID 2066;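 active = GFP response relative to DMSO above a set limit, near screen average plus 3 SD, cut at about 150% in these data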;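 note: median GFP channel fluorescence of the gated AGP1 strain per well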
CIT2 TOR yeast: alters CIT2-GFP fluorescence in TOR pathway yeast screen; S. cerevisiae CIT2-GFP strain, flow cytometry, 3 h; 100 means same as DMSO wells; GFP response vs DMSO, % at 10 µM; 0.065% of 320,000 active;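 active = GFP response relative to DMSO above a set limit, near the screen mean plus 3 SD, cut at about 150% in these data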;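 note: ratio of well median GFP fluorescence to mean of DMSO wells on the plate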
VLA-4 inh: inhibition in a human VLA-4 binding assay; P13612; VLA-4 expressing cells, ligand binding flow cytometry; inhibition, % (about 7 µM as worked out from the volumes in the protocol); 0.2% of 330,000 active; AID 2557; in the data active = inhibition above about 50%
LAP4 TOR yeast: modulators of TOR pathway LAP4-GFP in S. cerevisiae. S. cerevisiae LAP4-GFP multiplex, flow cytometry GFP, 3 h; median GFP as percent of DMSO wells. GFP response vs DMSO, % at 10 µM. 0.34% of 320,000 active. AID 2023;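 active = GFP response vs DMSO above a set limit, about the screen mean plus 3 SD, cut at about 150% in these data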
RPL19A TOR yeast: alters RPL19A-GFP fluorescence in TOR pathway yeast screen; 0.3% of 330,000 active; percent response vs DMSO, % at 10 µM; S. cerevisiae RPL19A-GFP strain, flow cytometry, 3 h; hits give low values;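 active = percent response vs DMSO below 50%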;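 note: median channel GFP fluorescence of the barcoded RPL19A-GFP strain; ratio of sample median GFP to plate DMSO average so 100% = DMSO; lower means less RPL19A-GFP as with rapamycin TOR inhibition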
LAP4 cherry2: second confirmation of modulators of TOR reporter LAP4-GFP in yeast; shares compounds with LAP4 TOR yeast; AID 2621; GFP response vs DMSO, % at 10 µM; 20% of 590 active; S. cerevisiae LAP4-GFP strain, flow cytometry GFP, 3 h;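 active = GFP signal as percent of the solvent control above about 150%, meaning raised reporter expression, limit read from the data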;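 note: ratio of well median GFP fluorescence to plate DMSO mean so 100% = DMSO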
MEP2 cherry2: yeast MEP2-GFP modulation, second cherry pick; shares compounds with LAP4 TOR yeast; S. cerevisiae MEP2-GFP strain, flow cytometry GFP, 3 h; GFP response vs DMSO, % at 10 µM; 10% of 590 active; AID 2622;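 active = GFP signal above 150% of the solvent control wells, that is a rise of more than half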;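 note: median channel GFP fluorescence of all gated yeast cells per well; ratio of median GFP to plate DMSO average so 100% = DMSO level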
RPL19A GFP CP2: second confirmation of modulators of TOR reporter RPL19A-GFP in yeast; shares compounds with LAP4 TOR yeast; S. cerevisiae RPL19A-GFP strain, flow cytometry GFP, 3 h; hits give low values; 100% means same as DMSO wells; GFP response vs DMSO, % at 10 µM; 3% of 590 active; AID 2623;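 active = under 65% GFP response relative to DMSO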;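 note: median GFP channel fluorescence per well over the all cells gate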
CIT2 GFP CP2: second confirmation of modulators of TOR reporter CIT2-GFP in yeast | shares compounds with LAP4 TOR yeast | S. cerevisiae CIT2-GFP strain, flow cytometry GFP, 3 h; DMSO control wells read 100% | GFP response vs DMSO, % at 10 µM | 8% of 590 active;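 active = GFP response vs DMSO above about 150%, limit read from the data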;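 note: median green fluorescence per well over all gated yeast cells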
AGP1 GFP CP2: second confirmation of modulators of TOR reporter AGP1-GFP in yeast; shares compounds with LAP4 TOR yeast; S. cerevisiae AGP1-GFP strain, flow cytometry GFP, 3 h; percent response vs DMSO, % at 10 µM; 590 tested, under 10 active; AID 2643;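 active = over 150 percent of DMSO response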;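 note: median GFP channel fluorescence over all cells without mother daughter split; sample median GFP divided by mean DMSO control so 100% equals DMSO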
Yeast autofluor: compound is autofluorescent in yeast s288c cells | 610 tested, under 10 active | shares compounds with LAP4 TOR yeast | fluorescence change (kMESF span) at 33 µM | S. cerevisiae s288c, 520 nm autofluorescence, flow cytometry, 3 h; hits give high values; zero means same as solvent-only cells;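 active = fluorescence span over the dose series, or activity score, above about 33, limit read from the data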
VLA-4 allo CP: confirmation of allosteric modulators of human VLA-4 integrin; shares compounds with VLA-4 inh; U937 cells, HUTS-21 LIBS mAb binding, flow cytometry; LDV ligand present at threefold Kd; inhibition, % at 6.7 µM; 2% of 1,300 active; AID 2813; in the data active = inhibition above about 40%;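 note: 0% = ligand without compound and 100% = no ligand background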
Starred values were filed as active, the others as inactive; x = no result shown. In the library only some 1.1% were active in any assay of this set; here they are far more common.

SMILES | MEP2 TOR yeast | AGP1 TOR yeast | CIT2 TOR yeast | VLA-4 inh | LAP4 TOR yeast | RPL19A TOR yeast | VLA-4 allo CP | others
CC1(C)C[C@H]2C=C(C=O)[C@]3(C=O)C[C@]3(C)[C@H]2C1 | 122 | 70 | 103 | 65* | 149 | 61 | 48* | LAP4 cherry2=198*;MEP2 cherry2=201*;RPL19A GFP CP2=79;CIT2 GFP CP2=188*;AGP1 GFP CP2=91;Yeast autofluor=1.4
COC(=O)CC1=C(C(=O)OC)C2(C(=O)Nc3c(C)cccc32)C(C#N)=C(N)O1 (stereo not drawn) | 105 | 100 | 104 | 107* | 112 | 101 | -6
COP(=O)(Cc1ccc(C#N)o1)OC | 107 | x | x | 0 | x | 103 | x
COC(=O)C1=C(c2cccc(OC)c2OC)C[C@@H]2CC[C@H]1N2C(=O)NC(C)C | 92 | 82 | 84 | 35 | 108 | 94 | x
COc1ccc(C(=O)OC2CC3CCC(C2)[N+]3(C)[O-])cc1OC (stereo not drawn) | 111 | 109 | 116 | 6 | 98 | 108 | 0
C[C@H](NC(=O)N1C[C@H]2C[C@@H](C1)c1cccc(=O)n1C2)C(=O)Nc1cccc(F)c1 | 105 | 102 | 100 | -17 | 99 | 101 | x
CN1C2CCC1CC(OC(=O)c1cc(Cl)cc(Cl)c1)C2 (stereo not drawn) | 101 | x | 110 | 93* | 111 | 98 | -1
C=C(C=O)C[C@@H]1C[C@H](O)C2OC3C[C@]4(C)OC5/C=C\CC6OC7C(CC=CCC6OC5CCCC4OC3CC2O1)OC1CC2OC3CC(=O)OC3C[C@@H](C)C[C@@]2(C)OC1C[C@@H]7C (stereo partly drawn) | 95 | 103 | 92 | 60* | 127 | 93 | 67*
C[N+]1(C)C2CCC1CC(OC(=O)c1ccco1)C2 (stereo not drawn) | 97 | 106 | 105 | -9 | 104 | 96 | x
Cc1ccc(-n2c(O)c(C=N)c(=O)n(-c3ccc(C)cc3)c2=O)cc1 | 103 | 99 | 103 | 7 | 97 | 101 | x
CCN1CCN(c2nc3c(c(=O)[nH]2)CCCC3)CC1 | 105 | 109 | 115 | -13 | 105 | 106 | x
O=C1NC(=O)C(Cc2cccs2)C(=O)N1 | 99 | 100 | x | 3 | 94 | 101 | x
O=C1NC(=O)N(Cc2ccccc2Cl)C(=O)/C1=C/c1cccs1 | 83 | 81 | 77 | 19 | 133 | 95 | x
C=C(C=O)CC1CC(O)[C@]2(C)OC3C[C@@H]4OC5C[C@]6(C)O[C@]7(C)CCC8OC9C[C@]%10(C)OC(/C(C)=C\CO)C(O)CC%10OC9CC(C)C8OC7CC6O[C@]5(C)C/C=C\C4OC3CC2O1 (stereo partly drawn) | 99 | 90 | 86 | 2 | 103 | 105 | x
COC(=O)C1CN(C#N)N(c2ccc(Cl)cc2)C12c1ccccc1-c1ccccc12 (stereo not drawn) | 99 | 89 | 90 | 62* | 92 | 85 | 53*
Cc1nnc2ccc(-c3cccc(C(F)(F)F)c3)nn12 | 97 | 90 | 91 | 63* | 105 | 97 | -5
O=C(OC1CC2CCC(N2)C1C(=O)O)c1ccccc1 (stereo not drawn) | 106 | 103 | 99 | -6 | 106 | 103 | 3
CN1C(=O)/C(=C/c2ccc(Cl)s2)C(=O)NC1=S | 85 | 70 | 92 | 19 | 118 | 100 | x
O=C1NC(=O)C(=Cc2ccc(-c3ccc(S(=O)(=O)N4CCOCC4)cc3)o2)C(=O)N1 | 91 | 89 | 72 | 12 | 108 | 96 | x
O=C1NC(=O)N(Cc2ccc(F)cc2)C(=O)/C1=C/c1cccs1 | 99 | 91 | 76 | 45 | 170* | 88 | x | LAP4 cherry2=196*;MEP2 cherry2=133;RPL19A GFP CP2=76;CIT2 GFP CP2=79;AGP1 GFP CP2=81;Yeast autofluor=0.1
CC1(C)COC(Nc2ccc(Cl)cc2)=N1 | 99 | 96 | 99 | 12 | 96 | 99 | x
Cc1ccsc1/C=C1\C(=O)NC(=S)N(C)C1=O | 87 | 56 | 90 | 46 | 52 | 55 | 34 | LAP4 cherry2=103;MEP2 cherry2=128;RPL19A GFP CP2=67;CIT2 GFP CP2=79;AGP1 GFP CP2=64;Yeast autofluor=-1.4
CCC(C)N1C(=O)/C(=C\c2ccc(N3CCCCCC3)cc2)C(=O)NC1=S (stereo not drawn) | 99 | 101 | 104 | -42 | 108 | 102 | x
NC(=O)Cn1cc(C(=O)c2ccccc2)c2ccccc21 | 108 | 97 | 98 | -7 | 96 | 104 | 0
O=C1NC(=O)C(=Cc2ccc(-c3ccc(Cl)cc3)o2)C(=O)N1 | 90 | 66 | 57 | 26 | 263* | 71 | x | LAP4 cherry2=198*;MEP2 cherry2=123;RPL19A GFP CP2=84;CIT2 GFP CP2=103;AGP1 GFP CP2=89;Yeast autofluor=0.5
C[C@]12CC[C@H](O)C[C@H]1CC[C@@H]1[C@@H]2C[C@@H](O)[C@]2(C)[C@@H](C3=CC(=O)OC3)CC[C@]12O | 100 | 88 | 84 | 51* | 129 | 102 | -2
CC[C@H](C)/C=C(C)/C=C/C1=CC2=C(Cl)C(=O)[C@@](C)(OC(C)=O)C(=O)C2=CO1 | 79 | 8 | 74 | 25 | 75 | 28* | x | LAP4 cherry2=71;MEP2 cherry2=97;RPL19A GFP CP2=29*;CIT2 GFP CP2=77;AGP1 GFP CP2=14;Yeast autofluor=2
CC(c1ccccc1)n1cncc1C(=O)O (stereo not drawn) | 96 | 91 | 97 | 14 | 93 | 91 | x
